Results on eight compounds are retold here after PubChem BioAssay (Tox21).

Results filed as inconclusive are left out. A structure can be active in one record and inactive in another. Activity calls are given as the source filed them. Unless noted, calls come from the whole dose curve; as a rule, active = well fitted curve in the direction sought with a large enough effect in the repeat runs; inconclusive = weak or mixed curves; inactive = no such curve, though single readings can be large; an effect the other way counts as inactive or inconclusive.

The target of experiment [1] is Estrogen receptor (Homo sapiens) (UniProt P03372). Put plainly: qHTS assay to identify small molecule antagonists of the estrogen receptor alpha (ER-alpha) signaling pathway using the BG1 cell line in the presence of 0.1 nM 17-beta-estradiol (AID 1259244). Note: nearly all actives have a fitted effect of over 50% in size. The method, boiled down: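 Luciferase signal from VM7Luc4E2 ERE-reporter cells, co-dosed with test compound and 0.1 nM final 17beta-estradiol for 22 h, read with ONE-Glo.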

Experiment [2] can be described thus: qHTS assay to identify small molecule HDAC inhibitors (AID 1259364).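 Note: wild-type HCT-116 cells with endogenous class I/II HDAC activity; top concentration of the series differs between compounds; nearly all actives have a fitted effect of over 45% in size.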 The method, boiled down: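 HCT-116 wt cells, 1,500/well, overnight attach. Compounds (DMSO) 2 h, 37 °C. HDAC-Glo I/II, 30 min RT. Luminescence.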
The nature of experiment [3]: qHTS assay to identify small molecule HDAC inhibitors - cell viability counter screen (AID 1259365). Note: series mostly up to about 92 µM; nearly all actives have a fitted effect of over 50% in size. The method, boiled down: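 To flag cytotoxic hits, 1,500 wild-type HCT-116 cells per well, plated the day before, receive test compounds for 2hr at 37 C before CellTiter-Glo reagent and a luminescence read.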
Experiment [4] in a line: qHTS assay to identify small molecule agonists of the sonic hedgehog signaling (Shh) pathway - cell viability counter screen (AID 1259366). Note: nearly all actives have a fitted effect of over 50% in size. The method, boiled down: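 Fluorescence from CellTiter-Fluor reports live cells in this counter screen. NIH/3T3-derived Gli1-Luc reporter cells receive test compounds for 24hr at 37C; reagent goes in at 23hr.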
Experiment [5] is described as follows: qHTS assay to identify small molecule agonists of the sonic hedgehog signaling (Shh) pathway (AID 1259368; calls by dose curve;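 note: NIH/3T3-derived 3T3Gli1-Luc cells carrying a stable Gli1-driven firefly luciferase reporter; series mostly up to about 92 µM; nearly all actives have a fitted effect of over 15% in size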). Summed up: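 Following a 24 hr incubation with DMSO-dissolved compounds at 37 C, 5% CO2, Gli1-Luc NIH/3T3-derived cells received luciferase reagent for 30 min at room temperature prior to luminescence measurement.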
A short description of experiment [6]: qHTS assay to identify small molecule antagonists of the sonic hedgehog signaling (Shh) pathway (AID 1259369; calls by dose curve; note: nearly all actives have a fitted effect of over 45% in size; note: potency is the fitted concentration of half-maximal effect). Summed up: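 Read-out is luminescence from a firefly luciferase gene controlled by the Gli1 response element, in 3T3Gli1-Luc cells pre-incubated 4hr then exposed to compounds and conditioned medium for 24hr.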
The target of experiment [7] is Estrogen receptor beta (Homo sapiens) (UniProt Q92731). Put plainly: qHTS assay to identify small molecule agonists of the estrogen receptor beta (ER-beta) signaling pathway (AID 1259377; active = well fitted activation curve with a large enough effect in the signal ratio in the repeat runs, not every such curve was filed as active; the % refers to the signal ratio). The method, boiled down:
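Screening used GripTite ER-beta-UAS-bla cells held in 2% charcoal-stripped FBS medium. After overnight (16 hr) compound incubation at 37C, beta-lactamase activity was detected with a FRET substrate by fluorescence.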

For experiment [8] the target is unchanged. Put plainly: qHTS assay to identify small molecule antagonists of the estrogen receptor beta (ER-beta) signaling pathway (AID 1259378; active = well fitted inhibition curve with a large enough effect in the signal ratio in the repeat runs, not every such curve was filed as active; the % refers to the signal ratio). Summed up:
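ER-beta-UAS-bla HEK293T (GripTite) cells in 2% charcoal-stripped FBS medium were preincubated 6 hr at 37C, dosed with compound, then stimulated with 1 nM E2 (final) for 16 hr; beta-lactamase reporter read by B/G FRET fluorescence after 2 hr substrate loading.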

Experiment [9] in a line: qHTS assay to identify small molecule agonists of the androgen receptor (AR) signaling pathway in the presence of an antagonist - cell viability counter screen (AID 1259379).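 Note: MDA-kb2 human breast cancer cells carrying an MMTV luciferase reporter; series mostly up to about 92 µM; nearly all actives have a fitted effect of over 25% in size.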 Summed up: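 Each compound was tested at 15 concentrations on MDA-kb2 cells in the presence of 3.0uM nilutamide. Viability was measured by CellTiter-Fluor fluorescence after a 16 hr incubation at 37C in a CO2-free atmosphere.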

A short description of experiment [10]: qHTS assay to identify small molecule agonists of the estrogen receptor beta (ER-beta) signaling pathway - cell viability counter screen (AID 1259380). Note: nearly all actives have a fitted effect of over 30% in size. The method, boiled down: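 Compounds dissolved in DMSO were pin-transferred onto ER-beta-UAS-bla HEK293T cells that had settled 6 hr, and exposure ran 16 hr at 37C. Following the reporter read, CellTiter-Glo luminescence after 30 min at room temperature indicated cytotoxicity.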

The nature of experiment [11]: qHTS assay to identify small molecule antagonists of the estrogen receptor beta (ER-beta) signaling pathway - cell viability counter screen (AID 1259382). Note: series mostly up to about 92 µM; nearly all actives have a fitted effect of over 55% in size. The method, boiled down: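 CellTiter-Glo ATP luminescence measured after the LiveBLAzer read in the same wells; ER-beta-UAS-bla HEK293T cells, 16 hr compound treatment with 1nM 17-beta-estradiol agonist at 37C, 5% CO2.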

In experiment [12] the target is Estrogen receptor (Homo sapiens) (UniProt P03372). Put plainly: qHTS assay to identify small molecule agonists of the estrogen receptor alpha (ER-alpha) signaling pathway in the presence of an antagonist (AID 1259383; calls by dose curve; note: top concentration of the series differs between compounds; nearly all actives have a fitted effect of over 15% in size). The method, boiled down: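 Luminescent ERE-luciferase reporter, VM7Luc4E2 cells (endogenous ER-alpha); 10.0nM ICI-182,780 final; 15-point compound titration; 22hr at 37C; ONE-Glo, 30min RT.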

Experiment [13] in a line: qHTS assay to identify small molecule agonists or antagonists of the thyroid stimulating hormone receptor (TSHR) signaling pathway - wild type cell line counter screen (AID 1259384; calls by dose curve). Summed up: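 Wild-type HEK293 cells were plated 18 h at 37 C/5% CO2, pin-dosed with compound plus Ro20-1724 medium, held 30 min at room temperature, then given cAMP-d2 and anti-cAMP-cryptate; fluorescence was read after 1 h. Fifteen concentrations, triplicate.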

The target in experiment [14] is Thyrotropin receptor (Homo sapiens) (UniProt P16473). Put plainly: qHTS assay to identify small molecule antagonists of the thyroid stimulating hormone receptor (TSHR) signaling pathway (AID 1259385; calls by dose curve; note: nearly all actives have a fitted effect of over 20% in size). The method, boiled down:
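TSHR-HEK293 cells were plated and held 18 h at 37C/5% CO2, then given compound plus Ro20-1724 and stimulated with TSH at 1.5 ng/mL final. After 30 min at room temperature, cAMP was detected with cAMP-d2/anti-cAMP-cryptate (1 h) by fluorescence.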

A short description of experiment [15]: qHTS assay to identify small molecule agonists of the estrogen receptor alpha (ER-alpha) signaling pathway in the presence of an antagonist - cell viability counter screen (AID 1259386).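 Note: series mostly up to about 92 µM; cells exposed to compounds for 22 h at 37 °C before the viability read; nearly all actives have a fitted effect of over 30% in size.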 Summed up: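 Using estrogen-depleted VM7Luc4E2 cells, the 15-concentration compound series was applied together with 10.0nM ICI-182,780 and incubated 22hr at 37C/5% CO2. Cell viability was then scored by CellTiter-Fluor.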

Experiment [16] addresses Progesterone receptor (Homo sapiens) (UniProt P06401). Put plainly: qHTS assay to identify small molecule agonists of the progesterone receptor (PR) signaling pathway (AID 1346784; calls by dose curve; note: nearly all actives have a fitted effect of over 30% in size). The method, boiled down:
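Seed PR-UAS-bla HEK 293T cells (2% charcoal-stripped FBS), incubate 6 hr at 37C; add compounds in DMSO, 16 hr at 37C; add LiveBLAzer B/G substrate, 2 hr RT; read fluorescence intensity.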

For experiment [17] the target is unchanged. Put plainly: qHTS assay to identify small molecule antagonists of the progesterone receptor (PR) signaling pathway (AID 1346795; active = well fitted inhibition curve with a large enough effect in the signal ratio in the repeat runs, not every such curve was filed as active; the % refers to the signal ratio). Summed up:
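Screening used a GripTite HEK293T line with PR-responsive UAS-beta-lactamase. Cells were challenged with compound in the presence of 1 nM R5020 final for 16 hr at 37C; B/G FRET substrate, 2 hr room temperature, fluorescence.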

The nature of experiment [18]: qHTS assay to identify small molecule antagonists of the sonic hedgehog signaling (Shh) pathway - cell viability counter screen (AID 1259367). Note: nearly all actives have a fitted effect of over 55% in size. Summed up: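 Conditioned medium drove Shh signaling in 3T3 Gli1-Luc cells exposed to compounds at 37C and 5% CO2. Viability was determined from CellTiter-Fluor fluorescence, with reagent incubated 1 hr after 23 hr of treatment.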

Experiment [19] can be described thus: qHTS assay to identify small molecule phospholipidosis (PLD) inducers (AID 1259344; active = well fitted curve in the direction sought with a large enough effect; an effect the other way counts as inactive or inconclusive). Summed up:
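After 4 h attachment on collagen I, HepG2 cells were dosed with compound alongside LipidTOX Red, kept 24 h at 37 C, fixed, and imaged for lamellar phospholipid pits.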

Chain of Thyrotropin receptor (Homo sapiens) (P16473 whole entry, looked up): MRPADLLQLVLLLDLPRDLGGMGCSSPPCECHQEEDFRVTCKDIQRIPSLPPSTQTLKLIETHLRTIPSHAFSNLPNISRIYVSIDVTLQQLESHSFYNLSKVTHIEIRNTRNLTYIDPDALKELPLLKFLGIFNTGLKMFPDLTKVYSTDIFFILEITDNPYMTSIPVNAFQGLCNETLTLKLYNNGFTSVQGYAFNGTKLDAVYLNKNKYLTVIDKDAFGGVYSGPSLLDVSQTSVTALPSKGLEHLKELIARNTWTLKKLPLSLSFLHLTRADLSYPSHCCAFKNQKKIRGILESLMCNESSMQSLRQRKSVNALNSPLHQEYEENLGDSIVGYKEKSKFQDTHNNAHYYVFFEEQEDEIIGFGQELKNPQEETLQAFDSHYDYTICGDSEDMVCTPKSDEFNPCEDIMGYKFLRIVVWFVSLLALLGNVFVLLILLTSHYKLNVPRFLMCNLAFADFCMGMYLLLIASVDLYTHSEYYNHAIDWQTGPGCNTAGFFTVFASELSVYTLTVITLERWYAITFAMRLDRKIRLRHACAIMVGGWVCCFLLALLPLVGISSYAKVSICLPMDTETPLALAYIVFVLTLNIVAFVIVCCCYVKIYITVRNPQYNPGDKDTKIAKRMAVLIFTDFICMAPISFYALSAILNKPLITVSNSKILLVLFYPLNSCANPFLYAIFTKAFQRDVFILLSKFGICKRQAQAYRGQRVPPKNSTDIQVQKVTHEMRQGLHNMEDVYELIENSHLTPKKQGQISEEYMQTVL
Chain of Estrogen receptor (Homo sapiens) (P03372 whole entry, looked up): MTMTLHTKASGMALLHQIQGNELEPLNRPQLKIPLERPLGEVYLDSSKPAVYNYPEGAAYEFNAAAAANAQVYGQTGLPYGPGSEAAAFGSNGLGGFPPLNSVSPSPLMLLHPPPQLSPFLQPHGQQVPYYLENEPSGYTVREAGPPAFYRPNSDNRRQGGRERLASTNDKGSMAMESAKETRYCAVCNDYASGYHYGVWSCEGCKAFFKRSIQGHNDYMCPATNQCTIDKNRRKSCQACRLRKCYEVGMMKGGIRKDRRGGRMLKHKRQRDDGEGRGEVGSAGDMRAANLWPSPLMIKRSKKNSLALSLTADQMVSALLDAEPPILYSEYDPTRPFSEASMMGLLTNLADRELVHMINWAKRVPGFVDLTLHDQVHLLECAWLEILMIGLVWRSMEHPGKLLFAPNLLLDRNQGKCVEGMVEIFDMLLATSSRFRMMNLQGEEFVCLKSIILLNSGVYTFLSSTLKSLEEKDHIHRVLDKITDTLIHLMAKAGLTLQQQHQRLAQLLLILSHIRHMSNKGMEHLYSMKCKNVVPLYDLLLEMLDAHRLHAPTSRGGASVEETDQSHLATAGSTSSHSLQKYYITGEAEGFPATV
Chain of Estrogen receptor beta (Homo sapiens) (Q92731 whole entry, looked up): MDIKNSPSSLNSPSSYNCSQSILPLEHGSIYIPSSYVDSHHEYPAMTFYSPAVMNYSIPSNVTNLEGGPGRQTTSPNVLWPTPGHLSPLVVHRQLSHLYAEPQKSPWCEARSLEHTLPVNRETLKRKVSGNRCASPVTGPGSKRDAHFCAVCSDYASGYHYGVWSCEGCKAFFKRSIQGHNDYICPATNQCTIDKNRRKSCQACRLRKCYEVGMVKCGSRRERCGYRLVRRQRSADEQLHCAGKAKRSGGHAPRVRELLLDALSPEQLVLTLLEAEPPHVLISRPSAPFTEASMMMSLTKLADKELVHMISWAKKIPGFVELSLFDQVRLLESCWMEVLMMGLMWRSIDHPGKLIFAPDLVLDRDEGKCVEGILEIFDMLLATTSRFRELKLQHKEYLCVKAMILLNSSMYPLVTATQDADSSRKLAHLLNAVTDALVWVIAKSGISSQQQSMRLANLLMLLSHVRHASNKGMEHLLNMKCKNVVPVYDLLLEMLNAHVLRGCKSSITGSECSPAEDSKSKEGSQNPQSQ
Chain of Progesterone receptor (Homo sapiens) (P06401 whole entry, looked up): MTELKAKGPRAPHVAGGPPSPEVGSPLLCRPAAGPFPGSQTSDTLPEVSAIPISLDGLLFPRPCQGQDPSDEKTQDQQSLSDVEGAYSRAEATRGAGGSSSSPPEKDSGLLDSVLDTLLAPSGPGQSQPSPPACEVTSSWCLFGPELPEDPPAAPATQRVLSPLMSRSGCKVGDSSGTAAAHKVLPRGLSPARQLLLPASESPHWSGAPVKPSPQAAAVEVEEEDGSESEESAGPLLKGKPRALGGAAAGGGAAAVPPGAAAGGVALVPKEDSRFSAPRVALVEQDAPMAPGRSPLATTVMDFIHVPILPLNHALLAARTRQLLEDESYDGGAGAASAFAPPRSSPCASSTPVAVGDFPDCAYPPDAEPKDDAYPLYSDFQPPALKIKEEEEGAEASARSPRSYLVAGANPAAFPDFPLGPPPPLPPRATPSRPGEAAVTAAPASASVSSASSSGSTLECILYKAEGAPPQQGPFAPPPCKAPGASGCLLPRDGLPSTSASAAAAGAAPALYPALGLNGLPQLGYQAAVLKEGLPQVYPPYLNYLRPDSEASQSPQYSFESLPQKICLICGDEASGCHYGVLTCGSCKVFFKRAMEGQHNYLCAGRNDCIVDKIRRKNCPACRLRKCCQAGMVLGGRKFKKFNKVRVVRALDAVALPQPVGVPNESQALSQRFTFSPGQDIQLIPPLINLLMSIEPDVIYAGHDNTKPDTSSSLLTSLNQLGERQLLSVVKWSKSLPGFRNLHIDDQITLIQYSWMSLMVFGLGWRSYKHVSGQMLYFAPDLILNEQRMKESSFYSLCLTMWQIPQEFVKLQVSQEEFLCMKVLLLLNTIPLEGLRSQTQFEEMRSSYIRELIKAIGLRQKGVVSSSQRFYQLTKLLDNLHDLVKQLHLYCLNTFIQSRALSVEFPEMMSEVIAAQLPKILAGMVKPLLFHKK

Take `O=S1(=O)CC=CC1`: the Potency result in [1], in experiment [2], in [4], in experiment [7], in [8] and in [9] was “inactive” each time. The Potency entry in [10], in experiment [11], in experiment [12], in [14], in experiment [15] and in experiment [16] was “inactive” throughout. In addition, the Potency entry in experiment [17] is “inactive”. The compound was classed as inactive in [3], in [5] and in [13]. Moreover, in experiment [6], the Potency is 6.62 µM (active) and inactive.

Turning to `O=C(OCCOCCOC(=O)c1ccccc1)c1ccccc1`, the Potency entry in experiment [1], in experiment [2], in [4], in experiment [18], in experiment [6] and in experiment [9] was “inactive” each time. Besides, the Potency result in [10], in experiment [11], in [12], in [14], in [15] and in experiment [16] was “inactive” throughout. Also, the compound was classed as inactive in experiment [3], in experiment [5] and in experiment [13].

In the case of `Cc1ccc2oc(=O)ccc2c1`, the Potency entry in experiment [1], in [2], in experiment [4], in [18], in experiment [6] and in experiment [7] was “inactive” each time. Further, the Potency entry in experiment [9], in experiment [10], in experiment [11], in experiment [12], in experiment [14] and in experiment [15] was “inactive” throughout. The Potency result in [16] and in experiment [17] was “inactive” throughout. Further, the compound was called inactive in experiment [3], in [5] and in experiment [13].

On to `C=CCOC(=O)c1ccccc1C(=O)OCC=C`, for which the Potency entry in [1], in experiment [2], in experiment [4], in experiment [6], in [9] and in [10] was “inactive” each time. The Potency entry in [11], in [12], in experiment [15] and in [16] was “inactive” in each case. In addition, the compound was classed as inactive in experiment [3], in experiment [5] and in [13].

On to `OC[C@H]1O[C@@](CO)(O[C@H]2O[C@H](CO)[C@@H](O)[C@H](O)[C@H]2O)[C@@H](O)[C@@H]1O`, for which the compound was classed as inactive in [19], in experiment [3] and in experiment [5]. In addition, the Potency result in experiment [2], in experiment [4], in [18], in experiment [6], in [7] and in experiment [9] was “inactive” each time. Besides, the Potency entry in [10], in [11], in [12], in experiment [15] and in experiment [16] was “inactive” each time.

For the compound `O=[N+]([O-])c1ccc(/C=C/c2ccc([N+](=O)[O-])cc2S(=O)(=O)O)c(S(=O)(=O)O)c1`, the Potency entry in [1], in [2], in experiment [4], in [18], in experiment [6] and in experiment [7] was “inactive” each time. In addition, the Potency result in experiment [8], in [9], in experiment [10], in experiment [11], in [12] and in experiment [15] was “inactive” in each case. Besides, in experiment [16], the Potency entry is “inactive”. The compound was classed as inactive in [3] and in [5].

With `CCCCC(CC)COC(=O)CCCCC(=O)OCC(CC)CCCC` (stereo unspecified), the Potency result in experiment [1], in [2], in [4], in [18], in experiment [6] and in experiment [7] was “inactive” throughout. Besides, the Potency result in experiment [8], in experiment [9], in experiment [10], in experiment [11], in [12] and in experiment [15] was “inactive” each time. Besides, the Potency entry in [16] and in experiment [17] was “inactive” in each case. The result in experiment [3], in [5] and in experiment [13] was inactive.

With `CCCCCCCCCC`, the Potency result in experiment [1], in experiment [2], in [4], in [18], in [6] and in experiment [7] was “inactive” throughout. In addition, the Potency entry in experiment [8], in experiment [9], in [10], in experiment [11], in [12] and in experiment [14] was “inactive” throughout. Besides, the Potency entry in experiment [15], in experiment [16] and in [17] was “inactive” in each case. Further, the outcome in [3], in [5] and in experiment [13] was inactive.
